An excerpt weighted towards active compounds, which were near 1.9% of everything screened.
LDHA inh: qHTS assay for inhibitors of human lactate dehydrogenase. L-lactate dehydrogenase A chain (Homo sapiens), P00338. purified LDHA, NADH/diaphorase-resazurin fluorescence; hits give low values. activity change, % (values are at about 110 or 230 µM). hit rate 0.15% among 480,000; in the data active means activity change below about -30%; inconclusive means mostly about -25% to -30%;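 further: plate controls were DMSO wells for no effect and wells without enzyme for full effect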
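Human LDH5 at 2 nM final in Tris HCl pH 7.4 with 0.06 mM NADH and 0.2 mM pyruvate, reacted 5 minutes at room temperature. Remaining NADH coupled via diaphorase/resazurin; resorufin fluorescence read at 0 and 20 minutes, normalized to enzyme-free and DMSO wells.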
TDP-43 yeast inh: qHTS of TDP-43 Inhibitors; Potency, µM (doses to about 46.1 µM), for inactives: top-dose growth rescue (activation), actives largely listed as activators; hit rate 1.8% among 410,000; TDP-43 expressing yeast growth rescue, BacTiter-Glo, 24 h; further: potency means the concentration at half of the fitted maximal effect; % of control where 0% means no effect; nearly all actives have a fitted effect of over 50% in size
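Growth rescue of TDP-43-toxic yeast measured as ATP luminescence (BacTiter-Glo). Cells grown to mid-log in raffinose, induced in galactose at OD600=0.02, exposed to compound 24 hr at 30 deg C.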
Abeta rescue: qHTS for compounds that reverse cellular toxicity of Amyloid beta (A-beta) peptide in yeast: Primary Screen. AID 1347071, 2019. Potency, µM (highest dose often 46.1 µM), most hits filed as activators. hit rate 0.063% among 410,000. yeast expressing A-beta42, growth rescue, OD600, 48 h; response scale: 0% DMSO, 100% iron-clioquinol control; further: potency means the concentration at half of the fitted maximal effect; nearly all actives have a fitted effect of over 55% in size
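Yeast A-beta toxicity model in growth medium with pinned compounds, 48 h at 30 C; growth read as absorbance at 600 nm. Normalized to FeCl3/clioquinol equimolar mix (positive) and DMSO (negative).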
PTHR1 ag: qHTS for PTHR1 Agonists: Primary Screen; HEK293 GP2 PTHR1 cells, GloSensor cAMP luminescence, 1 h; Potency, µM (highest dose often 115 µM), for the others: at the highest dose activation, usual class: activators; hit rate 0.075% among 410,000; AID 743266, 2014; further: potency means the concentration at half of the fitted maximal effect; nearly all actives have a fitted effect of over 55% in size
Target sequence (Q03431 whole entry, looked up): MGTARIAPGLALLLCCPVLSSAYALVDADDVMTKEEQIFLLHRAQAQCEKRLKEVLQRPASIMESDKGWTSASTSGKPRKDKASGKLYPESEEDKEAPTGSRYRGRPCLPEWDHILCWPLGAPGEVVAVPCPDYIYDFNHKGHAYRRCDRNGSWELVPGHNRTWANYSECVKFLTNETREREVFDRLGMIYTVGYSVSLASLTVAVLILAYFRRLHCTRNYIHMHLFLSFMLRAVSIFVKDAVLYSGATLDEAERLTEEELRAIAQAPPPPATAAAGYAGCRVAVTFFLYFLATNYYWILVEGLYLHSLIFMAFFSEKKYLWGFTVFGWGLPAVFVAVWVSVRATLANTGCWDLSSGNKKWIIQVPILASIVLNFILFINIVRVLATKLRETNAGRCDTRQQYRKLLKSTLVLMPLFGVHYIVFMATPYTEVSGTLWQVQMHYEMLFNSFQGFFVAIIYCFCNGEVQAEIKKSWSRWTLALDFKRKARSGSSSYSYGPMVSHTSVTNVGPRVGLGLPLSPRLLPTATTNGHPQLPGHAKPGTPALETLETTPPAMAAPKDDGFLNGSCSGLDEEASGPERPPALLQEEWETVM
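HEK-293-derived GP2 cells expressing PTHR1 and a GloSensor cAMP reporter, 3,000/well, plated overnight, given luciferin plus IBMX (each 0.5 mM as added) for 1 h at 37 °C, then compound for 1 h at 37 °C. Luminescence was read after 15 min at room temperature.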
aSyn rescue: qHTS of alpha-syn Inhibitors | Yeast expressing alpha-synuclein, growth rescue, BacTiter-Glo, 24 h | Potency, µM (highest dose often 46.1 µM), for inactives: top-dose growth rescue (activation), most hits filed as activators | hit rate 0.14% among 370,000 | AID 652106, 2013; further: potency means the concentration at half of the fitted maximal effect; % of control where 0% means no effect; nearly all actives have a fitted effect of over 65% in size
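Screening used galactose-induced yeast with toxic alpha-synuclein levels, exposed to compound for 24 hr at 30 deg C. Cell growth, read with BacTiter-Glo luminescence, gave the measured signal.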
FUS yeast rescue: qHTS for Suppressors of FUS Proteinopathy: Primary screen using FUS-linked yeast assay; S. cerevisiae FUS-expressing, growth rescue, OD600, 24 h; Potency, µM (titrated, usually from 76.6 µM), most hits filed as activators; hit rate 0.24% among 390,000; AID 1347120, 2019;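 further: potency means the concentration at half of the fitted maximal effect; plate controls were DMSO vehicle for no effect and reference control for full effect; nearly all actives have a fitted effect of over 55% in size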
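Cultures pregrown in 2.5% raffinose medium are shifted to minimal medium containing 2% galactose to express toxic FUS. Compounds are tested at several concentrations. After 24hr at 30C, growth is quantified at 600 nm absorbance.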
The depositor's hits bear a star; i = inactive; ? = inconclusive; nt = no result shown; ! = repeats disagree; [ ] = another dose, or the depositor's remark. Unless noted, the call rests on the fitted dose curve; in most records, active means well fitted curve in the direction sought with a large enough effect; inconclusive means small, poorly fitted or top-dose-only effect, or another doubt; inactive means no such curve, though single readings can be large; an effect the other way counts as inactive or inconclusive.

SMILES	LDHA inh	TDP-43 yeast inh	Abeta rescue	PTHR1 ag	aSyn rescue	FUS yeast rescue
COc1ccc(/C(C)=N/NC(=S)NCCc2ccccc2)cc1	-3	-18%[0.397 µM]	13µM*	-15%	-8%	i
CCOC(=O)C1=C(O)C(=O)N(c2ccccc2)C1c1ccccc1F (stereo not given)	-2	nt	nt	nt	nt	nt
O=C(Nc1ccc(Cl)cc1Cl)Nn1cnnc1	-9	1%	i	i	-1%	i
COc1ccc2c(c1)c(=O)oc1cc(OCC(=O)NC3CC3)ccc12	-6	8%	i	-21%[57.5 µM]	-1%	i
Cc1ccccc1C(=O)N1CCc2c([nH]c3ccccc23)C1C(F)(F)F (stereo not given)	-3	22µM*	i	-24%	13%	i
COc1cccc(C(=O)NCCc2sc(-c3cccc(C)c3)nc2C)c1	4	25µM*	i	-33%	-8%	?
CCCCCCSc1ccc(-c2nc3ccc(C)cn3c2NCCCC)cc1OC	-3	-93%	i	-16%	-63%	16µM*
COc1ccccc1CNC(=O)COc1ccc(C)cc1	-1	11µM*	i	-12%	23%	i
CCOC(=O)/C(=C\c1ccccc1)C(=O)c1cc(C(C)=O)c(Nc2ccccc2)s1	6	-11%	i	-7%[57.5 µM]	28%	i
COC(=O)c1ccccc1NC(=S)NC(=O)c1ccccc1	-3	?	i	0%[57.5 µM]	-15%	i
CCc1cc(=O)oc2cc(C)c(CN3CCCC(C)C3)c(O)c12 (stereo not given)	5	-26%	i	i	12%	7.1µM*
CC1=NNC(=O)/C1=C\c1cn(-c2ccccc2)nc1-c1ccc(Cl)cc1	0	10µM*	i	-32%	-26%	nt
COc1ccc2c(c1)C(=NO)c1cc(OC)ccc1-2	-4	11µM*	i	-4%[57.5 µM]	-5%	i
CCCOC(=O)c1ccc(NC(=O)c2cc(OC)c(OC)c(OC)c2Br)cc1	-5	13µM*	i	-28%	6%	i
O=C(NC(=S)Nc1ccc(Br)cc1)C1CCC1	-2	?	5.6µM*	-64%	-10%	i
O=C(Nc1ccccc1)/C(=C/c1ccccc1)c1ccccc1	-4	13µM*	i	-26%	-6%	i
COCCn1ccc2c(OCC(=O)Nc3ccccc3)cccc2c1=O	-6	nt	nt	nt	nt	nt
CC(C)OCCCNC(=S)NCCc1ccccc1	0	nt	nt	nt	nt	nt
O=C(NCC1CCN(C2CCCC2)C1)Nc1ccccc1 (stereo not given)	17	nt	nt	nt	nt	nt
CCC(=O)N1CCc2cc(CNS(=O)(=O)c3ccc(C(C)C)cc3)ccc21	2	20µM*	i	i	nt	i
COc1ccc(-c2ccc(C(=O)NCC3CC3)c3occc23)c(C)c1	-2	22µM*	i	i	-8%	i
Fc1ccc(C2=Nn3c(nnc3-c3ccccn3)SC2)cc1	9	nt	nt	nt	nt	nt
S=C(NCCc1ccccc1)NCc1cccc(Cl)c1	1	23%	16µM*	i	4%	i
COc1ccc(Nc2nc3cc(-c4sccc4C)sc3c(=O)n2C)cc1OC	-4	35µM*	i	i	10%	?
C(=N\Nc1ccccc1)/c1ccc(OCc2ccccc2)cc1	-5	nt	nt	nt	nt	nt
SMILES	LDHA inh	TDP-43 yeast inh	Abeta rescue	PTHR1 ag	aSyn rescue	FUS yeast rescue
Cc1ccc(Cn2c(C)c3cnn(CC(=O)N4CCN(c5cc(C)ccc5C)CC4)c(=O)c3c2C)cc1	0	16µM*	i	-12%	nt	?
COc1ccccc1Nc1cc(C)nc2nc(-c3ccccc3)nn12	-6	13µM*	i	-21%	nt	i
O=C(C1=Cc2ccccc2OC1)N1CCN(S(=O)(=O)c2cccc(Cl)c2)CC1	0	nt	nt	nt	nt	nt
CN1CCN(c2ncnc3c2c(-c2ccccc2)cn3-c2cccc(Cl)c2)CC1	2	nt	nt	nt	nt	nt
Cc1cc(C)c(S(=O)(=O)NCC(c2cccs2)S(=O)(=O)c2ccccc2)c(C)c1 (stereo not given)	9	2.8µM*	i	-20%	nt	i
O=S(=O)(Nc1nc2ccccc2nc1N1CCN(c2ccccc2)CC1)c1ccccc1	3	nt	nt	nt	nt	nt
CCOC(=O)c1c(NC(=O)Cn2nnc(-c3ccccc3)n2)sc(CC)c1C	6	nt	nt	nt	nt	nt
N#Cc1ccc(Oc2cccc(N)c2)cc1	-1	nt	nt	nt	nt	nt
COc1ccc(CC(=O)NO)cc1	8	nt	nt	nt	-7%	nt
Cc1ccc(CS(=O)(=O)c2ncc(Cl)c(C(=O)Nc3nc4ccc(C)cc4s3)n2)cc1	5	?	i	-29%	nt	i
COc1cc(C)cc2oc(=O)c(CC(=O)N3CCN(C(=O)C4COc5ccccc5O4)CC3)c(C)c12 (stereo not given)	?	-2%	i	-16%	1%	i
CCc1ccc(N2CCn3c2nc2c3c(=O)n(CCc3ccccc3)c(=O)n2C)cc1	-5	8%	i	50µM*	nt	i
Cc1onc(-c2ccccc2Cl)c1C(=O)Nc1ccc(-n2nncc2C(C)(C)C)cc1	-1	-8%	i	i	-1%	i
Cc1ccc(-c2ccc(/C=N/NC(N)=S)o2)cc1	-8	?	?	i	-20%	i
COC(=O)C1(NC(=O)COc2cccc(F)c2)CCCCC1	-11	nt	nt	nt	nt	nt
CN(C)CCCOc1ccc(C(C)(C)c2ccccc2)cc1	-16	0%	i	-4%	-1%	i
CCCCCCN1C[C@H](n2cc(COC(=O)c3ccccc3)nn2)[C@@H](O)C[C@@H]1c1ccccc1	1	30%	i	-13%	11%	i
CCOc1ccc2nc(SCC(=O)NC(=O)NCc3ccco3)sc2c1	-1	-33%	i	17%[57.5 µM]	-6%	i
COC(=O)CC1(c2ccccc2)C(=O)c2ccccc2C1=O	-6	-13%	i	i	6%	i
CSc1nc2ccc(NS(=O)(=O)c3cccc(Cl)c3Cl)cc2s1	-2	32µM*	i	-3%	-17%	?
O=Cc1c(-c2ccc(Cl)cc2Cl)[nH]c2ccccc12	5	nt	nt	nt	nt	nt
Cc1cc(N/N=C/c2cccc([N+](=O)[O-])c2)nc(-n2nc(C)cc2C)n1	-10	14%	i	-11%	-6%	i
CCOC(=O)CSc1nc(N)c(C(=O)Nc2ccc(N(C)C)cc2)s1	14	-11%	i	-3%	-12%	32µM*
O=C(CCOc1ccccc1)N(Cc1cccnc1)c1nc2c(F)cccc2s1	-2	5%	i	i	nt	i
CCCCc1c(C)c2cc(C)ccc2[nH]c1=O	-1	10µM*	i	i	3%	i
CS(=O)(=O)N1CCN(C2C3CC4CC(C3)CC2C4)CC1 (stereo not given)	-32*	-17%	i	-18%	1%	i
CCOC(=O)c1ccccc1C(=O)c1ccccc1	2	nt	nt	nt	nt	nt
Cn1nc(-c2ccccc2F)c2cc(C(=O)Nc3ccc4c(c3)OCCO4)sc21	-7	16µM*	i	-10%[57.5 µM]	4%	i
